# Results from the supplement of paper PMC4466140.
# Experiments:
# Assay in all cases: SPOT peptide array binding signal intensity (averaged, normalized) (arbitrary units (background-subtracted, floor 0; scale differs between SH3 domains)); higher = stronger binding of the SH3 domain to the peptide
# AgAbp1 = biological target: AgAbp1
# Summary of the method: (§1)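 GST-fused SH3 domains from four yeast species were expressed in E. coli BL21(DE3), purified on glutathione Sepharose and incubated at 10 μg/ml overnight at 4°C in TBS-based blocking buffer on cellulose membranes carrying synthetic 15-mer peptides, with cysteines replaced by serines. Bound protein was detected with anti-GST antibody, an HRP anti-mouse secondary and luminol, then imaged and quantified with Genespotter. Binding signal is the normalized, background-subtracted spot intensity averaged over replicates, in arbitrary units that differ between domains.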
# AgBbc1 = biological target: AgBbc1
# Summary of the method: as §1
# AgBem1-D1 = biological target: AgBem1-D1
# Summary of the method: as §1
# AgBzz1-D1 = biological target: AgBzz1-D1
# Summary of the method: as §1
# AgBzz1-D2 = biological target: AgBzz1-D2
# Summary of the method: as §1
# AgCyk3 = biological target: AgCyk3
# Summary of the method: as §1
# AgFus1 = biological target: AgFus1
# Summary of the method: as §1
# AgHof1 = biological target: AgHof1
# Summary of the method: as §1
# AgHse1 = biological target: AgHse1
# Summary of the method: as §1
# AgLsb1 = biological target: AgLsb1
# Summary of the method: as §1
# AgLsb4 = biological target: AgLsb4
# Summary of the method: as §1
# AgMyo5 = biological target: AgMyo5
# Summary of the method: as §1
# AgNbp2 = biological target: AgNbp2
# Summary of the method: as §1
# AgRvs167 = biological target: AgRvs167
# Summary of the method: as §1
# AgSho1 = biological target: AgSho1
# Summary of the method: as §1
# AgSla1-D1-D2 = biological target: AgSla1-D1-D2
# Summary of the method: as §1
# AgSla1-D3 = biological target: AgSla1-D3
# Summary of the method: as §1
# CaAbp1-D1 = biological target: CaAbp1-D1
# Summary of the method: as §1
# CaAbp1-D2 = biological target: CaAbp1-D2
# Summary of the method: as §1
# CaBbc1 = biological target: CaBbc1
# Summary of the method: as §1
# CaBem1-D1 = biological target: CaBem1-D1
# Summary of the method: as §1
# CaBzz1-D1 = biological target: CaBzz1-D1
# Summary of the method: as §1
# CaBzz1-D2 = biological target: CaBzz1-D2
# Summary of the method: as §1
# CaCyk3 = biological target: CaCyk3
# Summary of the method: as §1
# CaFus1 = biological target: CaFus1
# Summary of the method: as §1
# CaHof1 = biological target: CaHof1
# Summary of the method: as §1
# CaHse1 = biological target: CaHse1
# Summary of the method: as §1
# CaLsb1 = biological target: CaLsb1
# Summary of the method: as §1
# CaLsb4 = biological target: CaLsb4
# Summary of the method: as §1
# CaMyo5 = biological target: CaMyo5
# Summary of the method: as §1
# CaNbp2 = biological target: CaNbp2
# Summary of the method: as §1
# CaRvs167 = biological target: CaRvs167
# Summary of the method: as §1
# CaRvs167-3 = biological target: CaRvs167-3
# Summary of the method: as §1
# CaSho1 = biological target: CaSho1
# Summary of the method: as §1
# CaSla1-D1-D2 = biological target: CaSla1-D1-D2
# Summary of the method: as §1
# CaSla1-D3 = biological target: CaSla1-D3
# Summary of the method: as §1
# ScAbp1 = biological target: ScAbp1
# Summary of the method: as §1
# ScBbc1 = biological target: ScBbc1
# Summary of the method: as §1
# ScBem1-D1 = biological target: ScBem1-D1
# Summary of the method: as §1
# ScBzz1-D1 = biological target: ScBzz1-D1
# Summary of the method: as §1
# ScBzz1-D2 = biological target: ScBzz1-D2
# Summary of the method: as §1
# ScCyk3 = biological target: ScCyk3
# Summary of the method: as §1
# ScFus1 = biological target: ScFus1
# Summary of the method: as §1
# ScHof1 = biological target: ScHof1
# Summary of the method: as §1
# ScHse1 = biological target: ScHse1
# Summary of the method: as §1
# ScLsb1 = biological target: ScLsb1
# Summary of the method: as §1
# ScLsb2 = biological target: ScLsb2
# Summary of the method: as §1
# ScLsb3 = biological target: ScLsb3
# Summary of the method: as §1
# ScLsb4 = biological target: ScLsb4
# Summary of the method: as §1
# ScMyo3 = biological target: ScMyo3
# Summary of the method: as §1
# ScMyo5 = biological target: ScMyo5
# Summary of the method: as §1
# ScNbp2 = biological target: ScNbp2
# Summary of the method: as §1
# ScPex13 = biological target: ScPex13
# Summary of the method: as §1
# ScRvs167 = biological target: ScRvs167
# Summary of the method: as §1
# ScSho1 = biological target: ScSho1
# Summary of the method: as §1
# ScSla1-D1-D2 = biological target: ScSla1-D1-D2
# Summary of the method: as §1
# ScSla1-D3 = biological target: ScSla1-D3
# Summary of the method: as §1
# SpAbp1-D1 = biological target: SpAbp1-D1
# Summary of the method: as §1
# SpBbc1 = biological target: SpBbc1
# Summary of the method: as §1
# SpBzz1-D1 = biological target: SpBzz1-D1
# Summary of the method: as §1
# SpBzz1-D2 = biological target: SpBzz1-D2
# Summary of the method: as §1
# SpCyk3 = biological target: SpCyk3
# Summary of the method: as §1
# SpHof1 = biological target: SpHof1
# Summary of the method: as §1
# SpHof1-2 = biological target: SpHof1-2
# Summary of the method: as §1
# SpHof1-3 = biological target: SpHof1-3
# Summary of the method: as §1
# SpHse1 = biological target: SpHse1
# Summary of the method: as §1
# SpLsb1 = biological target: SpLsb1
# Summary of the method: as §1
# SpLsb4 = biological target: SpLsb4
# Summary of the method: as §1
# SpMyo1 = biological target: SpMyo1
# Summary of the method: as §1
# SpNbp2 = biological target: SpNbp2
# Summary of the method: as §1
# SpPex13 = biological target: SpPex13
# Summary of the method: as §1
# SpRvs167 = biological target: SpRvs167
# Summary of the method: as §1
# SpSla1-D1-D2 = biological target: SpSla1-D1-D2
# Summary of the method: as §1
# SpSla1-D3 = biological target: SpSla1-D3
# Summary of the method: as §1
binder,measurement,setting,value
IFLRISINFPLNYPN,SPOT peptide array binding signal intensity,AgAbp1,76
same,SPOT peptide array binding signal intensity,AgBbc1,233
same,SPOT peptide array binding signal intensity,AgBem1-D1,952
same,SPOT peptide array binding signal intensity,AgBzz1-D1,1120
same,SPOT peptide array binding signal intensity,AgBzz1-D2,412
same,SPOT peptide array binding signal intensity,AgCyk3,52.5
same,SPOT peptide array binding signal intensity,AgFus1,4330
same,SPOT peptide array binding signal intensity,AgHof1,218
same,SPOT peptide array binding signal intensity,AgHse1,2460
same,SPOT peptide array binding signal intensity,AgLsb1,68.8
same,SPOT peptide array binding signal intensity,AgLsb4,2440
same,SPOT peptide array binding signal intensity,AgMyo5,29.5
same,SPOT peptide array binding signal intensity,AgNbp2,1630
same,SPOT peptide array binding signal intensity,AgRvs167,162
same,SPOT peptide array binding signal intensity,AgSho1,2150
same,SPOT peptide array binding signal intensity,AgSla1-D1-D2,74.2
same,SPOT peptide array binding signal intensity,AgSla1-D3,73.9
same,SPOT peptide array binding signal intensity,CaAbp1-D1,448
same,SPOT peptide array binding signal intensity,CaAbp1-D2,305
same,SPOT peptide array binding signal intensity,CaBbc1,487
same,SPOT peptide array binding signal intensity,CaBem1-D1,666
same,SPOT peptide array binding signal intensity,CaBzz1-D1,1170
same,SPOT peptide array binding signal intensity,CaBzz1-D2,821
same,SPOT peptide array binding signal intensity,CaCyk3,107
same,SPOT peptide array binding signal intensity,CaFus1,7820
same,SPOT peptide array binding signal intensity,CaHof1,1.25
same,SPOT peptide array binding signal intensity,CaHse1,1570
same,SPOT peptide array binding signal intensity,CaLsb1,63.5
same,SPOT peptide array binding signal intensity,CaLsb4,477
same,SPOT peptide array binding signal intensity,CaMyo5,156
same,SPOT peptide array binding signal intensity,CaNbp2,2110
same,SPOT peptide array binding signal intensity,CaRvs167,750
same,SPOT peptide array binding signal intensity,CaRvs167-3,1500
same,SPOT peptide array binding signal intensity,CaSho1,2060
same,SPOT peptide array binding signal intensity,CaSla1-D1-D2,602
same,SPOT peptide array binding signal intensity,CaSla1-D3,1050
same,SPOT peptide array binding signal intensity,ScAbp1,93.2
same,SPOT peptide array binding signal intensity,ScBbc1,59.9
same,SPOT peptide array binding signal intensity,ScBem1-D1,194
same,SPOT peptide array binding signal intensity,ScBzz1-D1,558
same,SPOT peptide array binding signal intensity,ScBzz1-D2,2990
same,SPOT peptide array binding signal intensity,ScCyk3,127
same,SPOT peptide array binding signal intensity,ScFus1,5050
same,SPOT peptide array binding signal intensity,ScHof1,30.8
same,SPOT peptide array binding signal intensity,ScHse1,3840
same,SPOT peptide array binding signal intensity,ScLsb1,12.8
same,SPOT peptide array binding signal intensity,ScLsb2,64
same,SPOT peptide array binding signal intensity,ScLsb3,1490
same,SPOT peptide array binding signal intensity,ScLsb4,396
same,SPOT peptide array binding signal intensity,ScMyo3,32.5
same,SPOT peptide array binding signal intensity,ScMyo5,114
same,SPOT peptide array binding signal intensity,ScNbp2,2820
same,SPOT peptide array binding signal intensity,ScPex13,516
same,SPOT peptide array binding signal intensity,ScRvs167,223
same,SPOT peptide array binding signal intensity,ScSho1,6350
same,SPOT peptide array binding signal intensity,ScSla1-D1-D2,880
same,SPOT peptide array binding signal intensity,ScSla1-D3,344
same,SPOT peptide array binding signal intensity,SpAbp1-D1,211
same,SPOT peptide array binding signal intensity,SpBbc1,238
same,SPOT peptide array binding signal intensity,SpBzz1-D1,1240
same,SPOT peptide array binding signal intensity,SpBzz1-D2,97
same,SPOT peptide array binding signal intensity,SpCyk3,35
same,SPOT peptide array binding signal intensity,SpHof1,342
same,SPOT peptide array binding signal intensity,SpHof1-2,157
same,SPOT peptide array binding signal intensity,SpHof1-3,1040
same,SPOT peptide array binding signal intensity,SpHse1,2240
same,SPOT peptide array binding signal intensity,SpLsb1,33
same,SPOT peptide array binding signal intensity,SpLsb4,625
same,SPOT peptide array binding signal intensity,SpMyo1,168
same,SPOT peptide array binding signal intensity,SpNbp2,1680
same,SPOT peptide array binding signal intensity,SpPex13,1640
same,SPOT peptide array binding signal intensity,SpRvs167,239
same,SPOT peptide array binding signal intensity,SpSla1-D1-D2,68
same,SPOT peptide array binding signal intensity,SpSla1-D3,512
